High-throughput results deposited in PubChem by National Center for Advancing Translational Sciences (NCATS).
LmPK inhibitor: inhibitors of Leishmania mexicana pyruvate kinase | purified LmPK, Kinase-Glo ATP luminescence, 1 h | Potency, µM (titrated, usually from 57.5 µM), usual class: inhibitors | 0.37% of 290,000 active | AID 1721
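Pyruvate kinase activity monitored as ATP production (luciferase luminescence). Conditions: 0.1 nM enzyme, 0.5 mM PEP, 0.1 mM ADP, 1 h, RT; normalized against uninhibited and no-enzyme wells.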
AMA1 RON2 block: disrupts binding of P. falciparum AMA1 to RON2; AlphaScreen AMA1-biotinylated RON2 peptide binding; Potency, µM (top dose mostly 58.2 µM), hits mostly inhibitors; 0.2% of 360,000 active; also: nearly all actives have a fitted effect of over 45% in size
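AMA1 (3D7) with his tag at 25 nM final met compounds first, then biotinylated RON2 peptide at 25 nM; detection used donor plus acceptor beads, 10 µg/mL apiece, read by AlphaScreen after 30 min at room temperature.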
Giardia FBPA inh: Giardia lamblia aldolase inhibition; A8B2U2; purified Giardia FBPA; Potency, µM (highest dose often 59.6 µM), hits mostly inhibitors; 0.71% of 290,000 active; AID 2451; also: nearly all actives have a fitted effect of over 55% in size
Target sequence (A8B2U2 whole entry, looked up): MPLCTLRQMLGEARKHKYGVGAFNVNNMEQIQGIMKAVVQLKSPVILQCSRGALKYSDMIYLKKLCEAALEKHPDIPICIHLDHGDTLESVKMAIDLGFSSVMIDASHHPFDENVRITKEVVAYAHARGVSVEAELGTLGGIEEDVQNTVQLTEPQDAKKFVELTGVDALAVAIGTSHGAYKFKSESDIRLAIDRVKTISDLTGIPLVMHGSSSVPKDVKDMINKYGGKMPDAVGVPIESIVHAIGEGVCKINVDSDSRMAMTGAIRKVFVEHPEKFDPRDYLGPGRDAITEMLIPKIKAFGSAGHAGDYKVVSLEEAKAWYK
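40 nM FBPA preincubated 10 min at RT with compound (up to 57.5 uM final), then substrate plus GAPDH/TPI/NAD/arsenate coupling and diaphorase/resazurin added. Fluorescence read after 20 min at RT, 525/598 nm.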
Tb PYK inh: inhibitors of Trypanosoma brucei pyruvate kinase | Q57TT1 | TbPYK enzyme, Kinase-Glo Plus ATP luminescence, 45 min | Potency, µM (series often up to 76.8 µM), usual class: inhibitors | 0.12% of 410,000 active; also: nearly all actives have a fitted effect of over 50% in size
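In this concentration-response screen, enzyme-free wells defined baseline while DMSO plates tracked drift. Each reaction combined TbPYK, substrate, compound and 130 uM ADP for 45 min at room temperature. Kinase-Glo Plus luminescence gave the signal.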
NS1 inh: influenza NS1 inhibition; Potency, µM (series often up to 46.1 µM); 0.4% of 270,000 active; AID 2326; calls by dose curve; also: actives are rising curves; nearly all actives have a fitted effect of over 50% in size
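Growth recovery, yeast-based: influenza A NS1 expressed in S. cerevisiae causes slow growth, and suppressors are detected by OD600. The parent strain without NS1 is used as positive control.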
Flu NS1 inh: validation of influenza NS1 protein function inhibitors | shares compounds with NS1 inh | influenza NS1 function cell assay, 15-point titration | activity change, negative = inhibition, % at 32.9 µM | 1,400 tested, under 10 active | AID 492980; calls by dose curve
PR8 titer: influenza virus titer reduction, NS1 project; shares compounds with NS1 inh; MDCK infected influenza A/PR/8/34, virus titer TCID50; hits give low values; virus titer (log TCID50), log10 TCID50 at 5 µM; 30% of 95 active; AID 504647; call rule not given here
Hits are given with their value; [ ] = another dose, or the depositor's remark. A selection: hits, their analogues and other compounds. The true share with any hit is near 1.2%. Unless noted, calls follow the shape of the dose curve; as a rule, active = well fitted curve in the direction sought with a large enough effect; inconclusive = small, poorly fitted or top-dose-only effect, or another doubt; inactive = no such curve, though single readings can be large; an effect the other way counts as inactive or inconclusive.

Screening C/C(=N\Nc1nc(C)cc(-c2ccccc2)n1)c1ccccc1 returned LmPK inhibitor inactive, AMA1 RON2 block inactive, Giardia FBPA inh inactive, Tb PYK inh inactive and NS1 inh inactive.
For CCC/C(=N/NC(=O)c1ccc2c(c1)OCO2)c1cccs1 the results were LmPK inhibitor inactive, AMA1 RON2 block inactive, Giardia FBPA inh inactive, Tb PYK inh inactive, NS1 inh inconclusive and Flu NS1 inh inactive.
O=C(CN1CC[n+]2c(-c3cccs3)csc21)c1ccc(Br)cc1 was read as LmPK inhibitor inactive, AMA1 RON2 block inactive, Giardia FBPA inh inactive, Tb PYK inh inactive, NS1 inh 4.47µM and Flu NS1 inh inactive.
For Clc1ccc(CN2CCC(Cc3ccccc3)CC2)cc1 the results were LmPK inhibitor inactive, AMA1 RON2 block inactive, Giardia FBPA inh inactive, Tb PYK inh inactive and NS1 inh inactive.
`CCCC12C(=O)C(C)(C(c3ccccc3)=C1c1ccccc1)C1C(=O)N(c3ccc(C)cc3)C(=O)C12` (stereo unspecified) gave LmPK inhibitor inactive, AMA1 RON2 block inactive, Giardia FBPA inh inactive, Tb PYK inh inactive, NS1 inh 10µM, Flu NS1 inh inactive and PR8 titer 6.5.
COc1cccc(C2CC(c3ccc(Cl)cc3)Nc3nc(N)nn32)c1 (stereo unspecified) was read as LmPK inhibitor inactive, AMA1 RON2 block inactive, Giardia FBPA inh inactive, Tb PYK inh inactive, NS1 inh 7.08µM and Flu NS1 inh inactive.
CCOC(=O)C1CCCN(S(=O)(=O)c2cc(-c3cc(C)no3)ccc2C)C1 (stereo unspecified) was read as Tb PYK inh inactive[15.4 µM].
For Cc1cccc(CN(CC(=O)N/N=C/c2cccs2)S(=O)(=O)c2ccc(Cl)cc2)c1 the results were LmPK inhibitor inactive, AMA1 RON2 block inactive, Giardia FBPA inh inactive, Tb PYK inh inactive, NS1 inh 8.9µM and Flu NS1 inh inactive.
`Cc1cccc(OCC(=O)NCC2(N3CCN(C)CC3)CCCCC2)c1` gave Tb PYK inh inactive.
For CN(C)c1oc(-c2ccc(OCc3ccc(Cl)cc3)cc2)nc1C#N the results were LmPK inhibitor inactive, AMA1 RON2 block inactive, Giardia FBPA inh inconclusive, Tb PYK inh inactive, NS1 inh 10µM and Flu NS1 inh inactive.
O=C(Nc1ccc(-c2cc3ccccc3oc2=O)c(Cl)c1)c1cccnc1 was read as LmPK inhibitor inactive, AMA1 RON2 block inactive, Giardia FBPA inh inactive, Tb PYK inh inactive, NS1 inh 2.2µM and Flu NS1 inh inactive.
`CC1=C(C(=O)Nc2ccc(C)cc2C)C(c2ccccc2C)n2ncnc2N1` (stereo unspecified) gave Tb PYK inh inactive.
Screening O=C(N/N=C/C=C/c1ccccc1[N+](=O)[O-])c1cc(-c2ccccc2)n[nH]1 returned LmPK inhibitor inactive, AMA1 RON2 block inactive[2.32 µM], Giardia FBPA inh inactive, Tb PYK inh inactive, NS1 inh 2.2µM and Flu NS1 inh inactive.
O=C(NCc1ccc2[nH]c3c(c2c1)CCCC3)c1ccc(S(=O)(=O)N2CCCC2)cc1 was read as LmPK inhibitor inactive, AMA1 RON2 block inactive, Giardia FBPA inh inactive, Tb PYK inh inactive, NS1 inh 13µM, Flu NS1 inh inactive and PR8 titer 7.
`CC(=O)Nc1ccc2c(c1)nc1n2CCSC1` gave LmPK inhibitor inactive, AMA1 RON2 block inactive, Giardia FBPA inh inactive, Tb PYK inh inactive and NS1 inh inactive.
COc1cc2c(cc1OC)[C@@H]1O[C@](c3ccsc3)(C2)Oc2cc(C)n(-c3ccccc3)c(=O)c21 was read as LmPK inhibitor inactive[11.5 µM], Giardia FBPA inh inactive[12.9 µM] and NS1 inh inactive.
CN(C)S(=O)(=O)c1cc(NC(=O)CSc2ncc(C(F)(F)F)cc2Cl)ccc1Cl was read as LmPK inhibitor inactive, AMA1 RON2 block inactive, Giardia FBPA inh inactive, Tb PYK inh inactive, NS1 inh 12.6µM and Flu NS1 inh inactive.
COC(=O)[C@@]1(Cc2ccc(OC)cc2)[C@H]2c3cc(C(=O)N4CCCC4)n(CCF)c3C[C@H]2CN1C(=O)c1ccccc1 was read as Giardia FBPA inh inactive.
Screening CCC1CCCCN1S(=O)(=O)c1ccc(C(=O)Nc2nnc(C3=COCCO3)o2)cc1 (stereo unspecified) returned LmPK inhibitor inactive, AMA1 RON2 block inactive, Tb PYK inh inactive and NS1 inh inactive.
`CCC(C)Sc1nnc(Cc2cc(=O)[nH]c(=O)[nH]2)n1-c1ccc(F)cc1` (stereo unspecified) gave LmPK inhibitor inactive, AMA1 RON2 block inactive, Giardia FBPA inh inactive, Tb PYK inh inconclusive, NS1 inh 8.9µM and Flu NS1 inh inactive.
Screening Cc1ccc(Cl)cc1-n1ncc2c(Nc3cccc(C)c3C)ncnc21 returned Tb PYK inh inactive.
For CCc1nc2ccccc2c(=O)n1NC(=O)c1c(O)c2ccccc2[nH]c1=O the results were LmPK inhibitor inactive, AMA1 RON2 block inactive, Giardia FBPA inh inactive, Tb PYK inh inactive, NS1 inh 1.6µM and Flu NS1 inh inactive.
`COc1cc(/C=C2\SC(=S)N(Nc3ncc(C(F)(F)F)cc3Cl)C2=O)ccc1O` gave LmPK inhibitor inactive, AMA1 RON2 block inactive, Giardia FBPA inh inactive, Tb PYK inh inactive, NS1 inh 4µM and Flu NS1 inh inactive.
Screening S=P(C1CCCCC1)(C1CCCCC1)[C@H](c1cccnc1)N1CCCC1 returned NS1 inh inactive.
Screening COc1cc(C(C(=O)NC2CCCCC2)N(C(=O)Cc2c[nH]c3ccccc23)c2ccc(C)cc2)cc(OC)c1OC (stereo unspecified) returned LmPK inhibitor inactive, AMA1 RON2 block inactive, Giardia FBPA inh inactive, Tb PYK inh inactive, NS1 inh 11µM and Flu NS1 inh inactive.
`CC(=O)Nc1ccc(NC(=O)c2c(C)nn(-c3ccccc3)c2-n2cccc2)cc1` gave Tb PYK inh inactive.
For Cc1ccc2cccc(NC(=S)NC(=O)c3ccnn3C)c2n1 the results were LmPK inhibitor inactive, AMA1 RON2 block inactive, Giardia FBPA inh inconclusive, Tb PYK inh inactive, NS1 inh 16µM and Flu NS1 inh inactive.
For CC1(C)CC(CC(=O)Nc2ccccn2)C(=O)O1 (stereo unspecified) the results were LmPK inhibitor inactive, AMA1 RON2 block inactive, Giardia FBPA inh inactive, Tb PYK inh inactive and NS1 inh inactive.
Screening Cc1ccc(NC2CCCN(C(=O)CCN3CCOCC3)C2)cc1C (stereo unspecified) returned LmPK inhibitor inactive, AMA1 RON2 block inactive, Tb PYK inh inactive, NS1 inh inconclusive and Flu NS1 inh inactive.
For CN[C@H](C)Cc1ccccc1 the results were Tb PYK inh inactive.
For Fc1ccc(NC(=S)Nc2nccs2)cc1 the results were LmPK inhibitor inactive, AMA1 RON2 block inactive, Giardia FBPA inh inconclusive and Tb PYK inh inactive.
Cc1cc(-c2csc(NC(=O)c3ccc(=O)[nH]c3)n2)c(C)n1Cc1ccco1 was read as LmPK inhibitor inactive, AMA1 RON2 block inactive, Giardia FBPA inh inconclusive, Tb PYK inh inactive and NS1 inh inactive.
